# Assay results taken from PubChem BioAssay AID1259310 (The Scripps Research Institute Molecular Screening Center, 2017).
# Among all 650,000 compounds or so, about 850 (0.13%) were called active. Cut-off read from the data, not from the text of the source: active = normalized activity above about 1.9%; inactive = the rest. What follows is part of a selection rich in actives, with near analogues and random picks from the rest.
# Biological target: F-box/WD repeat-containing protein 7 (Homo sapiens) (UniProt Q969H0)
# Test: FBW7 E3 ligase activators, primary screen, biochemical, AlphaScreen, human (AID 1259310);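 note: purified mutant Fbw7 with reduced substrate affinity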
# Settings: AlphaScreen FBW7–phospho-cyclin E peptide binding, activator screen; at 26.1 µM; hits give high values
# Chain of F-box/WD repeat-containing protein 7 (Homo sapiens) (Q969H0 whole entry, looked up): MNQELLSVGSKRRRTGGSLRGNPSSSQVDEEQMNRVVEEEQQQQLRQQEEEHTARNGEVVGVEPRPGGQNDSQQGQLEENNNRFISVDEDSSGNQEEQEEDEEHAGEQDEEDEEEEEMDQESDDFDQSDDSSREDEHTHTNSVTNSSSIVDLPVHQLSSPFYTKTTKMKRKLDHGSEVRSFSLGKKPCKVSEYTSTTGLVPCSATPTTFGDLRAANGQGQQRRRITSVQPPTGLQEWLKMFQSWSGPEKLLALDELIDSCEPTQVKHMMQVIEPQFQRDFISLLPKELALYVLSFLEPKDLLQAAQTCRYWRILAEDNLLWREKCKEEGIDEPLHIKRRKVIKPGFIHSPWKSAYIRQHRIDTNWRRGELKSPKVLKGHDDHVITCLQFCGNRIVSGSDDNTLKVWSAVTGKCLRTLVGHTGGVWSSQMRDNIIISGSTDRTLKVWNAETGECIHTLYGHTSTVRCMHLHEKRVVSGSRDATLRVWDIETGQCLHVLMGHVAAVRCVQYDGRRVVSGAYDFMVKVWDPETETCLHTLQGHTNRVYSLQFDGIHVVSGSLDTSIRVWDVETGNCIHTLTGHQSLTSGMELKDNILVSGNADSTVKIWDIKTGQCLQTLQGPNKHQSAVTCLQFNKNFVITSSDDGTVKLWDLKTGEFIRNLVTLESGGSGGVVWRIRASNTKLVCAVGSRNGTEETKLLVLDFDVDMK
row,SMILES,normalized activity (activation)
1,Oc1ccccc1-c1nc(CI)no1,0.03% (inactive)
2,COc1cc(Nc2nc(-c3c(C)noc3C)nc3c2ncn3-c2ccccc2)cc(OC)c1OC,14.2% (active)
3,CCc1nn(CC(=O)NCc2cccs2)c(=O)c2cc3ccsc3n12,-0.13% (inactive)
4,COc1cc(Cl)c(C)cc1NC(=O)CCNC(=O)Cn1cnc2sc3c(c2c1=O)CCCC3,-0.1% (inactive)
5,O=C(COc1ccc(Cl)cc1)NNC(=O)C(Cc1ccccc1)N1C(=O)c2ccccc2C1=O (stereo not given),0.06% (inactive)
6,O=c1[nH]c(N2CCOCC2)nc2c1CN(Cc1ccccc1Cl)CC2,-0.04% (inactive)
7,Cc1c(-c2nc3cnccn3c2NCc2ccc(F)cc2)cnn1C,-0.04% (inactive)
8,O=C(COc1cccc([N+](=O)[O-])c1)N/N=C/c1ccc(O)c([N+](=O)[O-])c1,-0.11% (inactive)
9,COc1ccc(C2=NN(c3ccccc3)C(c3ccc(F)cc3)C2)cc1 (stereo not given),0.58% (inactive)
10,CCOc1ccc2nc(N3CCC(NCCc4nc(C)c5c(n4)CCC5)CC3)nc(C)c2c1,0.33% (inactive)
11,CCSC1=NSC2=NC(=O)/C(=C\c3ccc(OC)cc3)C(=N)N12,0.04% (inactive)
12,CCC(c1nnnn1CCC(C)C)N1CCN(c2ccccc2)CC1 (stereo not given),0.24% (inactive)
13,CCOc1cc(OCC)cc(C(=O)Nc2cc3nn(-c4ccc(OC)cc4)nc3cc2C)c1,-0.15% (inactive)
14,O=C(Nc1ccccc1[N+](=O)[O-])c1cc(S(=O)(=O)Nc2cccc(F)c2)ccc1Cl,-0.02% (inactive)
15,Cc1cccc(OCCC(=O)NNC(=O)Cc2cccn2C)c1,-0.11% (inactive)
16,O=C(CSc1nnc(Nc2ccccc2)s1)c1ccc(F)cc1,-0.08% (inactive)
17,CC1CC(C)CN(CCS(=O)(=O)c2ccc(Oc3ccc(S(=O)(=O)CCN4CC(C)CC(C)C4)cc3)cc2)C1 (stereo not given),-0.1% (inactive)
18,Cc1nc2c(C(=O)N3CCCC3)cnn2c(C)c1Cc1ccccc1Cl,-0.09% (inactive)
19,COc1ccc(NC(=O)c2sc3nc(-c4cccc([N+](=O)[O-])c4)cn3c2C)cc1,-0.14% (inactive)
20,CCC1(C)OC(=O)N(C)C1=O (stereo not given),2.13% (active)
21,Cc1ccccc1Nc1nc(-c2c(C)nc3ncccn23)cs1,0.01% (inactive)
22,Cc1cccc(NC(=O)c2ccccc2Nc2ccc(S(=O)(=O)C(F)(F)F)cc2[N+](=O)[O-])c1,0.06% (inactive)

row,SMILES,normalized activity (activation)
1,CCN(CC)c1ccc2nnc(CCC(=O)Nc3ccc(C(=O)OC)cc3)n2n1,0.06% (inactive)
2,CC(C)c1ccc(OCC(=O)N/N=C/c2cccnc2)cc1,-0.04% (inactive)
3,Cc1cc(C)nc(/N=C(\N)N2CCOCC2)n1,0.35% (inactive)
4,O=C(O)COc1ccc(C2Nc3ccccc3S(=O)(=O)N2Cc2ccccc2)cc1 (stereo not given),-0.1% (inactive)
5,COc1cc(C2CC(=O)NC3=C2C(=O)CC(C)(C)C3)cc([N+](=O)[O-])c1O (stereo not given),-0.34% (inactive)
6,O=C(CC(=O)c1ccccc1O)c1ccccc1,0.25% (inactive)
7,Cc1ccc(CN2CCN(CC(=O)NCc3ccccn3)C2=O)cc1,-0.27% (inactive)
8,CCOc1ccc(-n2nc(C(=O)Nc3ccccc3C(F)(F)F)c3ccccc3c2=O)cc1,-0.03% (inactive)
9,CN(C)c1ccc(C(c2nnnn2C(C)(C)C)N2CCN(Cc3ccccc3)CC2)cc1 (stereo not given),1.85% (active)
10,CN(C)CCN(C)c1nc(C2COc3ccc(C(N)=O)cc3C2)nc2ccc(-c3cn[nH]c3)cc12 (stereo not given),1.23% (inactive)
11,CN1CCN(c2nc3c(c(=O)n(C)c(=O)n3C)n2CC(=O)c2ccc(Br)cc2)CC1,0.05% (inactive)
12,Cc1cc(=O)oc2cc(OCC(=O)N/N=C/c3ccc4c(c3)OCO4)ccc12,-0.03% (inactive)
13,CCOc1ccc2c(=O)c(Oc3ccccc3)c(C(F)(F)F)oc2c1C,0.9% (inactive)
14,CN(C)C(=O)CN(C)C(=O)c1c(C(F)(F)F)nc2ccccn12,0.23% (inactive)
15,O=C(Cc1ccccn1)N1CCCC(c2nc(N3CCOCC3)ncc2-c2ccncc2)C1 (stereo not given),-0.05% (inactive)
16,CC(=O)Nc1ccc(C(=O)NNC(=O)C(C)Oc2ccc(Cl)cc2Cl)cc1 (stereo not given),-1.25% (inactive)
17,N#Cc1c2c(c(-n3ccnc3)n3c1nc1ccccc13)CCC2,0.17% (inactive)
18,C[N+](C)(C)CCNC(=O)c1c(O)c2c([nH]c1=O)CCCC2,0.2% (inactive)
19,CCCc1nn(CC(=O)N(C)C)c(=O)c2cc3ccsc3n12,3.43% (active)
20,COc1ccc(N=C2CCC(O)=C2C(C)=O)cc1,0.05% (inactive)
21,CCOc1ccc(C(=O)Nc2ccccc2I)cc1[N+](=O)[O-],-0.08% (inactive)
22,CCCCOC(=O)C1=C(C)N(C)C(=O)NC1c1cc(Cl)c(O)c(OC)c1 (stereo not given),-0.11% (inactive)

row,SMILES,normalized activity (activation)
1,CC1CCCN(S(=O)(=O)c2ccc3c(c2)OCC(=O)N3)C1 (stereo not given),0.17% (inactive)
2,O=C(CSc1ncc(-c2ccccc2)[nH]1)Nc1ccc(Br)cc1,-0.02% (inactive)
3,O=C(COC(=O)c1ccccc1F)NCc1ccco1,-0.11% (inactive)
4,CCn1c(=N)n(CC(=O)c2cccc(OC)c2)c2ccccc21,2.64% (active)
5,CCC(c1nnnn1C1CCCC1)N1CCN(C(=O)c2ccco2)CC1 (stereo not given),-0.16% (inactive)
6,CCOC(=O)c1cnc2cc(C(F)(F)F)ccc2c1Nc1ccccc1F,-0.08% (inactive)
7,COc1ccc(C2(O)CC(C(F)(F)F)=NN2C(=O)CCc2ccccc2)cc1 (stereo not given),0.67% (inactive)
8,COc1ccc(C(=O)NCCC(=O)NC2CCCC2)cc1OC,0.02% (inactive)
9,COc1ccc(SCC(=O)NNC(=S)Nc2ccccc2)cc1,2.07% (active)
10,NNC(=O)CNC(=O)CNS(=O)(=O)c1ccc([N+](=O)[O-])cc1,1.97% (active)
11,COc1cccc2c1OC1(CCN(C(=O)Nc3cccc(F)c3)CC1)OC2,-0.04% (inactive)
12,O=[N+]([O-])c1ccc(S(=O)(=O)NCCc2ccccc2)cc1,0.18% (inactive)
13,Cc1cccc2sc(NC(=O)c3ccc(S(=O)(=O)N4CC(C)CC(C)C4)cc3)nc12 (stereo not given),0.22% (inactive)
14,COc1ccc(S(=O)(=O)NCC(=O)Nc2cccc(Br)c2)cc1OC,-0.15% (inactive)
15,CCC(C)(C)C(=O)Nc1ccc(S(N)(=O)=O)cc1,-0.09% (inactive)
16,Cc1cc(S(=O)(=O)Nc2ccc(Br)cc2)c(C)c(S(=O)(=O)c2ccc(Cl)cc2)c1,0.11% (inactive)
17,COCC(C)NC(=O)c1ccccc1I (stereo not given),0.14% (inactive)
18,COc1ccc(OC)c(C2Nc3cccc4cccc(c34)N2)c1,0.03% (inactive)
19,CCOc1ccc2nc(NC(=O)c3cccc(C(=O)OC)n3)sc2c1,-0.02% (inactive)
20,CCOC(=O)C1=C(C)NC(=S)NC1c1cc(OC)ccc1O (stereo not given),0.11% (inactive)
21,C=CCN(C)C(=O)c1c(C(F)(F)F)nc2c(OC)cccn12,0.11% (inactive)
22,Cc1cc(C)c2nc(N=C(N)N)nc(C)c2c1,1.86% (active)

row,SMILES,normalized activity (activation)
1,COc1ccc(Cl)cc1C(=O)Nc1cccc(-c2nc3cc(Cl)ccc3o2)c1C,0.2% (inactive)
2,Oc1ccccc1-c1nc(-c2cccc(C(F)(F)F)c2)c(-c2ccccc2)[nH]1,0.23% (inactive)
3,O=C1CC(c2noc(-c3ccco3)n2)CN1c1ccccc1 (stereo not given),-0.17% (inactive)
4,O=C1CCCC2=C1C(c1cccnc1)Nc1ccc3ncccc3c12 (stereo not given),-0.33% (inactive)
5,Cc1ccc2nc(SCC(=O)Nc3ccccc3C(N)=O)[nH]c2c1,0.11% (inactive)
6,CCN1C(=O)c2cccc3c(NC(=O)C4CCCN4S(=O)(=O)c4ccc(OC)cc4)ccc1c23 (stereo not given),-0.03% (inactive)
7,CC[N+](C)(CC)CCNC(=O)c1c(O)c2c([nH]c1=O)CCCC2,2.05% (active)
8,COC(=O)c1ccc2c(c1)N(Cc1c(C)noc1C)C(=O)C(F)(F)O2,0.09% (inactive)
9,CC1=C(C(=O)Nc2cccc(C(=O)Nc3cccc(Cl)c3C)c2)SCCO1,-0.1% (inactive)
10,Cc1cc(C(=O)C(=O)c2nccn2C)c(C)n1C,0.04% (inactive)
11,CCCCNC(=O)CSc1nnc2c(n1)[nH]c1ccccc12,0.16% (inactive)
12,COc1cc(OC)c(C2Nc3cccc4cccc(c34)N2)cc1OC,1.96% (active)
13,O=C(c1nc2ccccc2s1)N1CCN(c2nc3ccccc3s2)CC1,0.01% (inactive)
14,CCCCNc1ncc2c(n1)c(=O)c(C#N)c1[nH]c3ccccc3c(=O)n12,2.15% (active)
15,Cc1ccc2c(c1)N(CC(=O)NC1CC1)C(=O)CO2,-0.26% (inactive)
16,CCCC(c1nnnn1C(C)(C)C)N1CCN(Cc2ccccc2)CC1 (stereo not given),0.01% (inactive)
17,COC(=O)CSC1=C(C#N)C(c2ccccc2Cl)C(C(=O)Nc2ccccc2OC)=C(C)N1 (stereo not given),-0.06% (inactive)
18,CCOc1ccc(C(=O)Nc2cc3nn(-c4ccc(C)cc4)nc3cc2C)cc1[N+](=O)[O-],2.14% (active)
19,COc1ccccc1-c1cnc2c(NCc3cccs3)nccn12,-0.21% (inactive)
